# This is a sample that favours compounds with a hit; in the whole collection about 2.6% have one here.
# Cruzain noTriton: cruzain (T. cruzi) inhibition without detergent. purified cruzain, Z-FR-AMC fluorescence, no detergent. Potency, µM, without a hit: max response, negative = inhibition, usual class: inhibitors. actives 2.3% (n = 200,000). AID 1476;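 note: plate controls were enzyme without inhibitor for no effect and buffer without enzyme for full effect; nearly all actives have a fitted effect of over 40% in size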
# Target sequence (P25779 123-467 limits assumed): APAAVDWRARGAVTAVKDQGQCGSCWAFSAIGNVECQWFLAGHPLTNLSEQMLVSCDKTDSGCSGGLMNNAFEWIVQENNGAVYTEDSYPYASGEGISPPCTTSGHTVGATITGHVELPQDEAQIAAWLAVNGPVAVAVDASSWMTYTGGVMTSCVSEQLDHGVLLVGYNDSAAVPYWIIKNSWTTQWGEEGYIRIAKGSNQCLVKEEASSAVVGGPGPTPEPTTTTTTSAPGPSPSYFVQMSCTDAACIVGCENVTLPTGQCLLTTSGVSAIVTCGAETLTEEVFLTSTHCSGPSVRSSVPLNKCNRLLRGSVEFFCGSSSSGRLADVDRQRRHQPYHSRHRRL
#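 Purified cruzain at 1.5 nM, pre-incubated 15 min with compound at room temperature in 100 mM sodium acetate pH 5.5, 5 mM DTT, 0.00005% Triton X-100. Reaction started with 2 uM Z-FR-AMC; AMC fluorescence increase over 60 s gives rate.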
# Cruzain inh Det: cruzain (T. cruzi) inhibition with detergent | AID 1478 | Potency, µM, for inactives: max response, negative = inhibition, hits mostly inhibitors | P25779 | actives 0.43% (n = 200,000) | purified cruzain, Z-FR-AMC fluorescence, 0.01% Triton;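 note: plate controls were neutral wells for no effect and buffer without enzyme for full effect; nearly all actives have a fitted effect of over 40% in size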
#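 Purified cruzain (1.5 nM final) was preincubated with compounds for 15 min at room temperature in 100 mM sodium acetate pH 5.5, 5 mM DTT, 0.01% Triton X-100. Reaction started with 2 uM Z-FR-AMC; AMC fluorescence change over 60 s gave activity.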
# The depositor's hits bear a star; u = inconclusive. Calls come from the whole dose curve; as a rule, active = well fitted curve in the direction sought with a large enough effect; inconclusive = small, poorly fitted or top-dose-only effect, or another doubt; inactive = no such curve, though single readings can be large; an effect the other way counts as inactive or inconclusive. Potency is the fitted concentration of half-maximal effect.
SMILES,Cruzain noTriton,Cruzain inh Det
COc1ccc(-c2nn(-c3ccccc3)cc2C(=O)n2nnc3ccccc32)cc1,16µM*,-14%
O=C(COC(=O)/C=C/c1ccc2c(c1)OCO2)Nc1ccc(S(=O)(=O)N2CCCC2)cc1,32µM*,-9%
COc1ccc(OC)c(NC(=O)CC2SC(=Nc3ccc(F)cc3)N(CCC3=CCCCC3)C2=O)c1 (stereo unspecified),20µM*,-7%
CCCSC1=C(C#N)C(c2cccs2)C(C(=O)Nc2ccccc2)=C(C)N1 (stereo unspecified),25µM*,-12%
CC(C)(C)C1CCc2oc3ccc(NS(=O)(=O)c4cc(Cl)ccc4Cl)cc3c2C1 (stereo unspecified),4µM*,-2%
COc1ccc(-c2nc(-c3ccccc3)c(-c3ccccc3)[nH]2)cc1Br,3.2µM*,0%
COc1cccc(/C=C/c2nc(C#N)c(N3CCCCCC3)o2)c1,29%,-8%
CC1=C(c2ccc(C)cc2)S(=O)(=O)N(Cc2ccc(C(=O)Nc3ccccc3C)cc2)C1=O,u,-4%
CN(C)c1ccc(C2(c3ccc(N(C)C)cc3)OC(=O)c3cc(N(C)C)ccc32)cc1,25µM*,-5%
Cc1c(C(=O)NCCc2ccc(Cl)cc2)sc2nc3n(c(=O)c12)CCCC3,-3%,-3%
CCCn1c(-c2ccc(F)cc2)nc2c(NC(C)CCCN(CC)CC)nc(C)nc21 (stereo unspecified),-2%,-5%
CCNC(=O)c1ccc2c(c1)sc1nc(-c3cccc(OC)c3)cn12,-2%,-3%
CC(=O)c1ccc(NC(=O)C2CCC(CNS(=O)(=O)c3ccc(Br)s3)CC2)cc1 (stereo unspecified),1%,-4%
COc1ccc(C2Nc3ccccc3C(=O)N2Cc2ccco2)cc1COc1ccc([N+](=O)[O-])cc1 (stereo unspecified),u,0%
COC(=O)c1oc2ccc(Cl)cc2c1NC(C)=O,2%,-2%
CC(C)CN(CCNC(=O)CCN1N=C(c2ccccc2)CCC1=O)CC(C)C,-8%,0%
COc1ccc(NC(=O)C2(c3ccc(NC(=O)c4ccc(C)cc4)cc3)CCCC2)cc1,6.3µM*,2%
CC(C)c1ccc(NC(=O)Cn2c(=O)n(Cc3nc(-c4ccccc4)no3)c(=O)c3cc4c(cc32)OCO4)cc1,13µM*,0%
CCOc1ccc(CNC(=O)C2=Cc3cccc(OC)c3OC2)cc1,5%,-3%
O=C1c2cccc(O)c2C(=O)c2c(O)cccc21,-15%,2%
CCOc1ccc(-c2nnc(SCC(=O)Nc3ccc(C)cc3C)o2)cc1,2%,-4%
Cc1ccc2c(c1)C(CCN)C(=O)N2Cc1ccccc1 (stereo unspecified),8%,1%
Cc1cccc(C2(c3cccc(C)c3)OC(=O)c3ccccc32)c1,-5%,-3%
Cc1cc(C)cc(NS(=O)(=O)c2ccc(NC(=S)NC(=O)c3cccs3)cc2)c1,25µM*,-2%
COc1ccc(-c2nc3sc(CCNC(=O)c4cc(Cl)ccc4OC)c(C)n3n2)cc1,u,-4%
SMILES,Cruzain noTriton,Cruzain inh Det
COC(=O)[C@@]1(Cc2ccccc2)[C@H]2c3cc(C(=O)N4CCCC4)n(CCN4CNCC4=O)c3C[C@H]2CN1C(=O)c1ccccc1,u,2%
CC(C)(C)OC(=O)N1CCC(c2c(C(=O)O)cnn2-c2ccc(F)cc2F)CC1,15%,-1%
CCOc1ccccc1CNC(=O)c1ccc2c(c1)N(Cc1ccc(C)cc1)CCS2,u,-6%
CC1=Nc2cc(C(=O)NC3CCCCC3)ccc2Sc2ccc(Cl)cc21,25µM*,-5%
Cc1nc2c(C(=O)NCc3ccc4c(c3)OCO4)cnn2c(C)c1Cc1ccc(F)cc1Cl,16µM*,-7%
Cc1cccc2c1[nH]c1nc(N/N=C\c3ccco3)nnc12,-11%,-1%
CCOC(=O)c1cc(-c2ccccc2)n(-c2cccc(C(=O)Nc3ccc(F)c(F)c3)c2)c1C,20µM*,1%
CCOC(=O)Cn1c(=O)n(CC2CCCO2)c2nc(-c3ccc(OC)cc3OC)nc(C(N)=O)c21 (stereo unspecified),6%,-4%
Cc1ccc(C(=O)Nn2c(O)c(C=C3N=c4ccccc4=N3)sc2=S)cc1,0%,-3%
CCOc1ccc(Nc2sc(C(=O)c3ccc(F)cc3)c(N)c2S(=O)(=O)c2ccc(C)cc2)cc1,-11%,-1%
COc1cccc2sc(NC(=O)CS(=O)(=O)c3ccc(C)cc3)nc12,u,-2%
CCCCCCNc1nc(NCc2ccco2)nc(OCC)n1,-1%,-5%
c1ccc2c(c1)c1cccc3ccc4cccc2c4c31,16µM*,2%
O=C(Nc1ccc(NC(=S)NC(=O)c2cccs2)cc1)c1ccccc1,14%,-4%
C/C=C(/C)C#N,10%,7%
COc1cc2c(cc1O)C[C@H]1c3c(cc(OC)c(O)c3-2)CCN1C,0%,-4%
CCOc1ccccc1C(=O)NCC(=O)OCC(=O)c1ccc2c(c1)OCCO2,u,25µM*
COc1ccc(C)cc1NS(=O)(=O)c1cnc(N)nc1,4%,1%
Cc1ccc(N/N=C/c2ccc3c(c2)OCCO3)cc1Cl,20µM*,3%
Cc1cc(C)cc(NC(=O)CN(c2cccc(C)c2C)S(=O)(=O)c2ccccc2)c1,u,-7%
N#C/C(=C/c1ccc(N2CCCC2)c([N+](=O)[O-])c1)c1nc2ccccc2[nH]1,-21%,-1%
N#Cc1c(NC(=S)NC(=O)c2ccccc2)sc2c1CCN(CCc1ccccc1)C2,16µM*,-15%
CCN(CCO)c1ncnc2c1sc1nc(C(C)C)c3c(c12)CC(C)(C)OC3,u,-1%
O=C(CSc1ncnc2sc3c(c12)CCCC3)N1CCC(c2noc3ccc(F)cc23)CC1,16µM*,3%
CCOc1ccc(S(=O)(=O)N2CCN(c3ccc(C)cc3C)CC2)c2ccccc12,3.2µM*,-1%
SMILES,Cruzain noTriton,Cruzain inh Det
O=C(O)c1cccnc1SCc1cccc(Cl)c1,-8%,1%
CCN(CC)c1nc(SCC(=O)O)nc(N(CC)CC)n1,-2%,3%
O=C(NCc1ccco1)c1ccc2c(c1)N(Cc1cccc(Cl)c1)C(=O)c1ccccc1S2(=O)=O,u,-4%
O=C(NC1CCCCC1)c1ccc2c(c1)N(Cc1ccccc1F)C(=O)c1ccccc1S2,u,-2%
CCCNC(=O)c1cc2c3ccccc3n(C)c2s1,-2%,-18%
Cc1nc(NC(=O)c2ccc(Cl)cc2)sc1-c1csc(Nc2cccc(F)c2)n1,10µM*,9%
CC(=O)Nc1ccc(C(=O)OCC(=O)c2ccc(C)c([N+](=O)[O-])c2)cc1,7%,-4%
C/C=C/COC(=O)c1[nH]c2c(c1C)C(=O)CC(c1ccc(N(C)C)cc1)C2 (stereo unspecified),32µM*,-3%
COc1ccc2c(c1)sc1ncc(C(=O)NCc3cccc(C)c3)c(=O)n12,-4%,-1%
CC1Cc2ccccc2N1C(=O)CSc1nnc(NC(=O)Cc2cccs2)s1 (stereo unspecified),25µM*,16µM*
COc1ccc(OC)c(C2c3c(-c4ccc(Br)cc4)n[nH]c3C(=O)N2c2ccc(Cl)cc2)c1 (stereo unspecified),16µM*,-2%
COc1ccc(Nc2nc(-c3sc(NC(C)=O)nc3C)cs2)cc1,5%,-3%
CCOC(=O)c1c(O)c2c(n(Cc3ccco3)c1=O)CCCC2,5%,0%
O=C(Nn1c(O)c(C=C2N=c3ccccc3=N2)sc1=S)c1ccccc1,-7%,-2%

# Bioassay records: PubChem, National Center for Advancing Translational Sciences (NCATS)
